FLuc modulator – qHTS profiling assay for firefly luciferase inhibitor/activator using purifed enzyme and Km concentrations of substrates (counterscreen for miR-21 project). Luciferin 4-monooxygenase (Photinus pyralis), P08659. purified FLuc, Km substrates, luminescence inhibition. Potency, µM (doses to about 57.5 µM), for inactives: at the highest dose activity change, negative = inhibition, most hits filed as inhibitors. actives 6.9% (n = 360,000). AID 588342, 2011;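 also: plate controls were vehicle for no effect and reference inhibitor for full effect; nearly all actives have a fitted effect of over 55% in size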
Target sequence (P08659 whole entry, looked up): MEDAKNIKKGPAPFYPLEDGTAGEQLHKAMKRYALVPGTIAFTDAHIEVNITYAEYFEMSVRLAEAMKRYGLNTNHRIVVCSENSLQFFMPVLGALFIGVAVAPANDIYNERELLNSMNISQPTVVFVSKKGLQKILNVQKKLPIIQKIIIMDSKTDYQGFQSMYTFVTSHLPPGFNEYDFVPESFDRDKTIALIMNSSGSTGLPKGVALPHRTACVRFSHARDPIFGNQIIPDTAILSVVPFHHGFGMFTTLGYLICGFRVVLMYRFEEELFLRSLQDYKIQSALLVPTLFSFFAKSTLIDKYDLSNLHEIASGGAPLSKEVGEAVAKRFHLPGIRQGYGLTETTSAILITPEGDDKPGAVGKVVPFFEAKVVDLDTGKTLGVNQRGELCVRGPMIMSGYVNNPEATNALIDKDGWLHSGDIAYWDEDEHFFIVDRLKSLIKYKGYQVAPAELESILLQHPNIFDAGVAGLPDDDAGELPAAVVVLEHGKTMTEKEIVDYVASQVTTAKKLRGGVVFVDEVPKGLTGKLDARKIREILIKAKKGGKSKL
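Purified P. pyralis luciferase, 10 nM final, with Km-level 10 uM D-luciferin and 10 uM ATP in 50 mM Tris acetate pH 7.5, 10 mM Mg acetate, 0.01% Tween-20, 0.05% BSA; 6-point qHTS titration about 60 µM downward; luminescence read.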
NPC1 prom act – qHTS Assay for NPC1 Promoter Activators; Huh7 NPC1 promoter luciferase reporter, 24 h; Potency, µM (top dose mostly 9.22 µM), without a hit: at the top dose activation, actives largely listed as activators; actives 2.4% (n = 320,000); also: % of control where 0% means no effect; nearly all actives have a fitted effect of over 60% in size
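Huh7 cells stably carrying NPC1 promoter–luciferase, plated in Opti-MEM with 10% FBS for 2 h, were exposed to compound in DMSO for 24 h at 37 °C; luciferase reagent was added for 10 min and luminescence read.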
p53 reactivator – qHTS assay for re-activators of p53 using a Luc reporter | H1299 p53-A138V BP100-luciferase reporter, luminescence, 24 h | Potency, µM (top dose mostly 92.2 µM), without a hit: at the top dose activity change, positive = activation, most hits filed as activators | actives 0.063% (n = 320,000) | AID 504706, 2011; also: % of control where 0% means no effect; nearly all actives have a fitted effect of over 45% in size
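H1299 (p53-null), stable ts p53-A138V + BP100-Luc; 1000 cells/well, Opti-MEM/10% FBS; cpd 4 pt, 1:5; 24 h, 37 deg C, 5% CO2; detection reagent 10 min RT; luminescence.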
Rab9 prom act – qHTS Assay for Rab9 Promoter Activators; actives 2.8% (n = 320,000); Potency, µM (highest dose often 9.22 µM), inactives show top-dose activation, negative = inhibition, usual class: activators; Huh7 Rab9 promoter-luciferase reporter, luminescence, 24 h; also: % of control where 0% means no effect; nearly all actives have a fitted effect of over 60% in size
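Huh7 reporter line, Rab9 promoter upstream of luciferase. Compound exposure 24 h at 37 °C in reduced-serum medium with 10% FBS. Read-out: luminescence.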
ELG1 genotox – qHTS screen for small molecules that induce genotoxicity in human embryonic kidney (HEK293T) cells expressing luciferase-tagged ELG1 | HEK293T ELG1-luciferase reporter, luminescence, 16 h | Potency, µM (series often up to 46 µM), inactives show at the top dose activity change, positive = activation, most hits filed as activators | actives 1.3% (n = 330,000) | AID 504466, 2011; also: % of control where 0% means no effect; nearly all actives have a fitted effect of over 60% in size
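HEK293T cells expressing luciferase-tagged ELG1 were exposed to compound or DMSO vehicle for 16 hr at 37 °C and 5% CO2. Luciferase activity was then measured with ONE-Glo after 30 min at room temperature.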
SMN2 splice up – qHTS Assay for Enhancers of SMN2 Splice Variant Expression | HEK293 SMN2-luciferase splicing reporter, luminescence, 30-36 h | actives 2.8% (n = 210,000) | Potency, µM (series often up to 46.1 µM), without a hit: at the top dose activity change, positive = activation, most hits filed as activators; also: % of control where 0% means no effect; nearly all actives have a fitted effect of over 55% in size
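qHTS luciferase splicing reporter: luminescence rises when SMN2 exon 7 is included in transfected HEK293 cells. Compound exposure lasted 30-36 h at 37C, with 4.5 mM final sodium butyrate as control, followed by a ONE-Glo read.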
* = called active by the depositor; ? = inconclusive; / = no result given; [ ] = dose if it differs, or a comment. Shown are actives, neighbours in structure and some others; about 7.3% of the full set was active somewhere. Calls follow the shape of the dose curve; as a rule, active = well fitted curve in the direction sought with a large enough effect; inconclusive = small, poorly fitted or top-dose-only effect, or another doubt; inactive = no such curve, though single readings can be large; an effect the other way counts as inactive or inconclusive. Potency is read from the fitted curve at half-maximal effect.

SMILES	FLuc modulator	NPC1 prom act	p53 reactivator	Rab9 prom act	ELG1 genotox	SMN2 splice up
COc1cc(/C=N/OCC(=O)NC2CCCCC2C)ccc1OCc1ccc(Cl)cc1 (configuration not stated)	6.7µM*	?	?	2.8µM*	18µM*	?
CCOc1ccc(C(=O)c2cn(CC(=O)Nc3cccc(OC)c3)c3cc4c(cc3c2=O)OCCO4)cc1	7%	/	/	/	/	-5%
CC(C)(C)c1ccc(C(=O)Nc2nnc(SCC(=O)NCC3CCCO3)s2)cc1 (configuration not stated)	0.076µM*	0.5µM*	18%	0.32µM*	?	/
O=C(c1ccncc1)N1CCC2(CCCN(c3ccccc3)C2)CC1	/	/	/	/	/	-10%
Cc1nn(Cc2ccc(F)cc2)c(C)c1NC(=O)c1cc2ncc(Br)cn2n1	-1%	0%	-4%	-11%	-6%	/
O=C(/C=C/c1ccccc1)c1ccc2c3c(cccc13)CC2	12µM*	16%	?	1%	?	/
CCOC(=O)CC(=O)CSc1nc2ccc(C)cc2cc1C#N	-21%[2.3 µM]	2%	?	1%	16µM*	25µM*
COc1ccc(-c2nnc(C3CCN(C(=O)c4ccccc4F)CC3)o2)cc1	?	/	/	/	/	0%
CCN(Cc1ccccc1)Cc1c(O)ccc2c(=O)c(-c3ccccc3Cl)coc12	-6%	/	/	/	/	6%
CCOc1ccc2nc(NC(=O)C3=NNC(=O)CC3)sc2c1	?	20%	1%	?	14%	?
CC(=O)c1sc(NC(=O)c2ccc(C(C)(C)C)cc2)nc1C	1.3µM*	1.6µM*	-5%	1.6µM*	?	/
COC(=O)c1ccccc1N/C=C/C(=O)c1ccc(Br)cc1	17µM*	25%	?	?	18%	11µM*
Cc1ccc(CNC(=O)c2cc(-c3ccc(C)cc3)nc3n[nH]c(-c4cccc([N+](=O)[O-])c4)c23)cc1	-1%	/	/	/	/	/
CN1C(=O)/C(=C2\SC(N3CCCCCC3)=NC2=O)c2ccccc21	2.7µM*	?	14%	3.5µM*	?	9%
Cn1ccc(C(=O)NC(=S)Nc2ccc([N+](=O)[O-])cc2O)n1	12µM*	2.2µM*	?	2.8µM*	12µM*	/
O=C(Nc1ccccc1C(=O)O)c1ccc(NC(=O)C2CCCO2)cc1 (configuration not stated)	6.7µM*	-4%	-4%	-2%	3%	/
CCOc1ccc(N=C2NC(=O)S/C2=C\c2ccc(N(C)C)cc2)cc1	12µM*	4.5µM*	?	?	?	11µM*
O=C(NCCc1ccccc1)C1CCN(Cc2cc3ccccc3n2Cc2ccccc2)CC1	1%	/	/	/	/	/
CCOC(=O)c1cccc(C2=CC(=O)C[C@H](c3ccc(OC)cc3)C2)c1	-15%	12%	13µM*	15%	?	/
CN(CCC1CCCCO1)C(=O)CCc1nnc(CCCCc2ccccc2)o1 (configuration not stated)	?	-3%	0%	0%	1%	8%
Oc1cccc(/C=N/N2CCCCC2)c1O	9.5µM*	-3%	?	-16%	?	/
CCN(CC)S(=O)(=O)c1ccc(N=Nc2c(C)[nH]n(C(N)=S)c2=O)cc1	8.5µM*	?	?	?	16%	?
NC(=O)C1CCN(c2ncnc3c2cnn3-c2ccccc2)CC1	-17%	/	/	/	/	/
Cc1ccc(C(=O)Nc2cccc(NC(=O)c3cccs3)c2)c(C)c1	12µM*	0%	/	6%	-7%	/
COc1ccc(O)c(-c2cc(-c3ccc(F)cc3)n[nH]2)c1	15µM*	4.5µM*	?	?	?	/
SMILES	FLuc modulator	NPC1 prom act	p53 reactivator	Rab9 prom act	ELG1 genotox	SMN2 splice up
O=c1c2ccccc2nnn1CSc1ccc2c(c1)OCCO2	9.5µM*	1.6µM*	12%	1.8µM*	18%	7.1µM*
COCCNC(=O)C(=O)Nc1ccc(Br)cc1	?	?	?	?	?	11µM*
CCCCOc1ccc(N=Nc2ccc(N)nc2N)cn1	13µM*	3.2µM*	8%	2.5µM*	?	/
CSc1nsc(SC)c1C(=O)Nc1ccc(C(C)(C)C)cc1	11µM*	16%	-2%	13%	0%	/
Cc1nn(-c2ccccc2)c(C)c1/C=N/NC(=O)CSc1nnc(SCc2ccc(Cl)cc2)s1	9.5µM*	13%	21%	20%	-10%	0%
Oc1ccc(/C=N/N2CCCCC2)c(O)c1	19µM*	?	23%	-5%[1.84 µM]	?	/
Cc1cnc(C(=O)Nc2nnc(C(C)C)s2)cn1	?	2.5µM*	?	2.8µM*	9.2µM*	13µM*
O=C(c1cc(-c2ccccc2O)on1)N1CCc2ccccc2C1	?	-5%	?	6%	16%	21%
CCc1noc(C)c1C(=O)N(C)CC(=O)Nc1cccc(OC)c1	6%	2%	-1%	-2%	0%	/
COc1cccc(/C=C/C(=O)OCC(=O)c2cc(C)n(CC3CCCO3)c2C)c1OC (configuration not stated)	13µM*	5%	-2%	8%	1%	/
CCN(CC)c1ccc(NC(=O)c2cccn2-c2nnc(N3CCCCC3)s2)c(C)c1	-10%	/	/	/	/	/
COc1ccccc1N1CCN(/N=C/c2ccc(OC)c(OC)c2OC)CC1	-2%	0%	-2%	1%	0%	6%
C=CCNc1nnc(SCC(=O)N2CCC(C(N)=O)CC2)s1	-1%	-5%	1%	10%	1%	/
Clc1ccc(C2Nc3cccc4cccc(c34)N2)cc1Cl	24µM*	26%	0%	16%	-3%	/
Cc1ccc(/C=C/c2ccc3cccc(O)c3n2)s1	2.7µM*	4µM*	?	3.2µM*	21µM*	/
Fc1ccc(Nc2c(-c3c[nH]c4ccccc34)nc3ccccn23)cc1	-7%	/	/	/	/	?
COC(=O)c1c(-c2ccc(N(C)C)cc2)sc2ccc(OC)cc12	/	/	3%	/	?	/
O=[N+]([O-])c1cccc(-c2cnc3ccccc3n2)c1	-6%	?	?	?	26%	/
Cc1ccc2[nH]c(=O)c(CN(C(=O)c3cccc(Cl)c3)C(C)(C)C)cc2c1	-2%	/	/	/	/	3%
COc1ccc(NS(=O)(=O)c2cc(NC(=O)c3ccc(Cl)cc3)ccc2N2CCOCC2)cc1	/	/	-14%	/	-1%	/
